Over roughly 33,000 sequences, “E-score (-0.5 to 0.5)” has its median near -0.035; the highest 2% begin near 0.34. Only a selection was taken, and the highest values are over-represented in it overall.
The sequences below were run against T1, Mot3 (UniProt P54785) (assay: PBM E-score (8-mer binding enrichment) (E-score (-0.5 to 0.5)); higher = stronger / more preferred TF binding). Conditions: protein concentration: 200 nM; construct: GST-full length.
T1 sequence: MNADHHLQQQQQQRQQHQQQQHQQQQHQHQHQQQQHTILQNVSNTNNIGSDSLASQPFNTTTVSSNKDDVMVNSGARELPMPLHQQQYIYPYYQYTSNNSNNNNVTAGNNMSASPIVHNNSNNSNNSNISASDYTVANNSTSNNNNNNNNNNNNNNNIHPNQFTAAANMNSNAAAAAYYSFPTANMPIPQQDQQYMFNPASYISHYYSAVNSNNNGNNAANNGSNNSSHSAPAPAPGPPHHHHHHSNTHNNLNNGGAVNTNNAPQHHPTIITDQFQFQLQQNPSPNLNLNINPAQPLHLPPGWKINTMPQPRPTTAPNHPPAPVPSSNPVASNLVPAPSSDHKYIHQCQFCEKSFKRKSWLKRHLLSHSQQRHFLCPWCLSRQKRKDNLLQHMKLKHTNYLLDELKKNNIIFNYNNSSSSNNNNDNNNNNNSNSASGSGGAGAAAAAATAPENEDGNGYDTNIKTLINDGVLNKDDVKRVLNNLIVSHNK
Summary of the method: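 Full-length yeast transcription factors or their DNA-binding domains, GST-tagged and expressed with PURExpress, were applied at about 100-200 nM to universal all-10-mer Agilent arrays. These arrays had been made double-stranded by primer extension on fresh or once-stripped slides. Detection used fluorescent anti-GST, normalisation used masliner, and E-scores for ungapped eight-base words pooled with reverse complements came from the Universal PBM Analysis Suite.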

Row | Sequence | PBM E-score
1 | CACTACGG | -0.1
2 | CGGAAAAA | 0.0869
3 | AGGAAACT | 0.421
4 | GTGAGGCA | 0.353
5 | CTCGGATC | -0.235
6 | GGAGGCAA | 0.437
7 | ATACCTGA | 0.0776
8 | ACACCTGG | 0.104
9 | AGCACGTA | 0.136
10 | CTCCTTGA | -0.122
11 | GCTTTACA | 0.325
12 | GGAGGAAC | 0.272
13 | ATCTGCCC | -0.0711
14 | ACTACGTG | 0.0857
15 | ATGTAAGA | 0.309
16 | AATACACT | 0.259
17 | CAGCTCTA | -0.168
18 | ACTTGCCG | -0.189
19 | CGTTCCTC | 0.167
20 | AAAACTCA | 0.0802
21 | ACAGGTAA | 0.39
22 | TTACACAA | 0.42
23 | GTAAGGAA | 0.366
24 | CCTGCAGC | 0.0434
25 | CATAGGAA | 0.231

Row | Sequence | PBM E-score
26 | GATTAACA | 0.338
27 | AACGTGCC | 0.397
28 | TCAGGTAA | 0.324
29 | AATAGGCA | 0.479
30 | GATGTAAA | 0.35
31 | TACATACA | 0.355
32 | TATCAATA | 0.134
33 | AAATGTTA | 0.288
34 | CTCGAAAA | -0.084
35 | GAAAGGAA | 0.29
36 | AGCACAAG | 0.0406
37 | GTCGAACA | 0.0718
38 | ACGTACGG | -0.163
39 | ACGCTCAG | -0.226
40 | TGCAGCCA | -0.192
41 | AAGGGGAA | -0.0624
42 | ACTATGTC | 0.104
43 | AGAGGCCA | -0.274
44 | CCAGGTAC | 0.238
45 | CAACTACC | -0.02
46 | ACACGATC | 0.347
47 | AGTTAGAT | 0.0673
48 | CTAGGCTA | -0.18
49 | CTGTTAAA | 0.238
50 | CGAAGGCC | -0.0438

Row | Sequence | PBM E-score
51 | AATAAGGA | 0.0872
52 | CCGAGGCA | 0.308
53 | CCGTTAAG | -0.0319
54 | TAGGCTCA | 0.109
55 | ACGGAACC | 0.0959
56 | TAGTGACA | 0.124
57 | CCTACCTA | 0.156
58 | CGGAACGC | -0.0837
59 | AGATGTAT | 0.133
60 | TACATGCA | 0.361
61 | CGGAAAGC | -0.151
62 | AGGAAACC | 0.42
63 | ACAAAGCC | 0.0921
64 | CGGGCAAA | 0.0704
65 | ACGTGTTA | 0.351
66 | CGTTGAGA | -0.183
67 | ATAACATA | 0.344
68 | AGTGTCTA | 0.0204
69 | CCAGAACG | -0.0663
70 | AGCATGTC | 0.218
71 | GTCAGGAA | 0.277
72 | CAATGTAG | 0.234
73 | CAACAGGC | 0.377
74 | GTGTAGAA | 0.364
75 | AGAGAATC | -0.0691

Row | Sequence | PBM E-score
76 | GCCTTAAA | 0.349
77 | CTTTACAC | 0.415
78 | CCAGGCCA | -0.29
79 | CCATTACA | 0.337
80 | TGTAATAA | 0.375
81 | AATCCATC | -0.21
82 | CGTAGGAG | -0.0892
83 | CCACTACG | -0.0192
84 | CCTATGCC | -0.0577
85 | ACGTTCTG | -0.0537
86 | TCGACTAA | -0.0673
87 | CCAGGAAG | -0.078
88 | AGGCACGG | 0.491
89 | ACTGCGCA | -0.17
90 | CCCTGAAA | -0.0551
91 | GGTACACA | 0.271
92 | GTGGGTAA | -0.0112
93 | ATTACATC | 0.356
94 | GGTAGGCA | 0.473
95 | CTACGCGA | 0.232
96 | AGGAAAAG | 0.305
97 | AACAACAC | 0.349
98 | AGCCATAC | -0.163
99 | GTGAGAGA | 0.0715
100 | CACGTGTC | 0.183

Row | Sequence | PBM E-score
101 | CATGTTGC | 0.297
102 | ACAACGGG | 0.07
103 | ATTTACTC | 0.159
104 | CGTAGGAA | 0.351
105 | CACGTAAA | 0.339
106 | ATAGGCTA | 0.0381
107 | GGGTAATA | 0.17
108 | TGTAAAAA | 0.379
109 | ACGCTTAA | 0.114
110 | CAGAAACA | 0.0657
111 | TAATTAGA | 0.0891
112 | TAACTCCA | -0.179
113 | AAGATGTA | 0.194
114 | AAGACCAT | -0.234
115 | AATACGCT | 0.188
116 | GATAGGAA | 0.197
117 | CAGCCAGA | -0.3
118 | CTATGTTA | 0.329
119 | CCTAGGCC | -0.0992
120 | GAGGGAAA | -0.199
121 | CTCTCTGC | -0.112
122 | ATCAAAAC | -0.118
123 | GTCAGGGA | -0.339
124 | CGACACGC | 0.157
125 | GAATACAC | 0.363

Row | Sequence | PBM E-score
126 | GCTCCTAA | 0.118
127 | ATTGCCGA | -0.0541
128 | GGTAGAGA | -0.198
129 | ATAGTGCA | 0.134
130 | AAGGTAGT | -0.0675
131 | TAGTTCCA | 0.00515
132 | ATAATTAC | 0.258
133 | CTACACAC | 0.333
134 | CCATGTCG | 0.247
135 | CTTAGAAA | 0.11
136 | AAAGGATA | -0.0444
137 | AGGGTCAA | -0.0327
138 | AAAGCACC | -0.0982
139 | GACATGCA | 0.203
140 | CAATGTAA | 0.34
141 | CCACGGTC | -0.385
142 | AAGGGTAT | -0.018
143 | GTTTACAA | 0.336
144 | ACGCAATG | 0.23
145 | CCGGCGAC | -0.266
146 | CCTTGTAG | 0.311
147 | AAACTTCG | 0.0118
148 | AACACGAT | 0.349
149 | TATAGGGA | -0.0815
150 | GACATGTC | 0.191

Row | Sequence | PBM E-score
151 | ACGCACGG | 0.0438
152 | ATGTGTAC | 0.285
153 | GATCGCAA | -0.129
154 | ATGAACTG | 0.0964
155 | CCGAAGAC | -0.306
156 | GCGCTCGA | -0.00313
157 | AGTTCGCG | -0.0658
158 | ATGTAACA | 0.373
159 | CGTGTTAC | 0.308
160 | GGTGGTGA | -0.179
161 | TCATGTCA | 0.283
162 | GAATTATA | 0.0628
163 | GGGGTCTA | -0.0481
164 | CAGTTAGC | -0.274
165 | CTAGACTA | -0.24
166 | CAGATCGA | -0.213
167 | AAACCTGG | 0.0922
168 | GCACAACC | -0.0592
169 | AATGTCAA | 0.0969
170 | TACATGTA | 0.408
171 | CCCTTTAC | 0.15
172 | TGCCTCAA | 0.365
173 | TCTACACA | 0.361
174 | CATACACG | 0.316

From the supplement of paper PMC3334620
